Test results from PubChem BioAssay AID565 (University of Pittsburgh Molecular Library Screening Center, 2006).
Among all 65,000 compounds or so, about 1,200 (1.8%) were called active. Many of the other results were omitted from the sample, so actives are more common in it than they were. Values without a mark were called inactive. Rule as the data show it: active = inhibition above about 50%; inactive = the rest.

The compounds below were run against Gag-Pol polyprotein (Human immunodeficiency virus type 1 group M subtype B (isolate HXB2)) (UniProt P04585) (assay: HIV-1 RT RNase H inhibitors, primary screen, biochemical, fluorescence (AID 565)). Details: RT-RNase H RNA/DNA duplex cleavage, at 10 µM, active compounds read high.

| Compound | inhibition |
| --- | --- |
| CCOc1cc(NC(=O)c2ccco2)c(OCC)cc1NC(=O)COc1ccccc1 | 52.4% (active) |
| CC1=C(C(=O)Nc2ccccc2)C(c2cccs2)C(C#N)=C(SCC#N)N1 (stereo not drawn) | 55.5% (active) |
| COc1cc(-c2nn3c(-c4cccc(C)c4)nnc3s2)cc(OC)c1OC | -7.33% |
| O=C(c1ccc2c(c1)OCO2)N1CCNc2ccccc2C1 | -5.92% |
| CCOC(=O)c1c(-n2cnnn2)sc(C)c1C | 70.4% (active) |
| CC(Sc1nncs1)C(=O)NCc1ccc2c(c1)OCO2 (stereo not drawn) | -19.3% |
| COc1ccc(OC)c(Nc2nc(-c3ccc(O)c(O)c3)cs2)c1 | 71.9% (active) |
| CCOC(=O)CSC1=C(C#N)C(c2ccco2)C(C(=O)OCc2ccccc2)=C(C)N1 (stereo not drawn) | -11.6% |
| CCC(Sc1nncn1C)C(=O)Nc1nnc(-c2ccc(Cl)cc2)s1 (stereo not drawn) | -2.44% |
| CCOC(=O)Cc1csc(NC(=O)Nc2ccccc2)n1 | -23.4% |
| COc1ccc(CNC(=O)c2cc3c(=O)n4ccccc4nc3n(CC3CCCO3)c2=N)cc1 (stereo not drawn) | -18.1% |
| CC(C)CC(=O)N=C1SC2CS(=O)(=O)CC2N1CCc1ccccc1 (stereo not drawn) | -0.09% |
| O=C(CN1C(=O)CCC1=O)Nc1ccc(S(=O)(=O)N2CCOCC2)cc1 | -11.6% |
| Cc1ccccc1OCC(=O)Nc1ccc(N2CCN(C(=O)C(C)C)CC2)c(Cl)c1 | -29% |
| COc1cccc(NC(=O)CN(C)S(=O)(=O)c2ccc(C)cc2)c1 | -3.65% |
| CC1CCCN(C(=O)Cn2c(=O)oc3ccccc32)C1 (stereo not drawn) | 7.78% |
| Cn1c(=O)[nH]c(=O)c2c1nc(Br)n2CCCCSc1nc2ccccc2o1 | 19.8% |
| Cc1ccc2c(c1)N(CCCC(=O)NCc1cccnc1)C(=O)CO2 | -14.5% |
| O=C1c2ccncc2C(=O)N1C1CCCCC1 | -26.2% |
| c1ccc(CSc2nnc(-c3ccco3)c(-c3ccco3)n2)cc1 | 97% (active) |
| CCCNS(=O)(=O)c1ccc2c(c1)CCCN2C(C)=O | -15.5% |
| CCOC(=O)c1c(C)c(C(=O)NCCc2ccc(S(N)(=O)=O)cc2)c(C)n1CC | -6.32% |
| COC(=O)C1=C(C)NC2=C(C(=O)c3ccccc32)C1c1ccc(-c2ccc(C(=O)O)cc2)o1 (stereo not drawn) | 81.9% (active) |

| Compound | inhibition |
| --- | --- |
| CCOC(=O)CSC1=C(C#N)C(c2sccc2C)CC(=O)N1 (stereo not drawn) | -2.34% |
| CCOc1cc(-c2noc(CCC(=O)N3CCOCC3)n2)ccc1OC | -9.69% |
| CCC(C)NC(=O)C1CCC(=O)N1Cc1ccc(C)cc1 (stereo not drawn) | -9.01% |
| CN1CCC2(CC1)NC(=O)NC2=O | -0.41% |
| CCOC(=O)CSc1nc2sc3c(c2c(=O)[nH]1)CC(C)(C)OC3 | -2.48% |
| NC(=O)CSC1=Nc2ccccc2C2=NC(CCC(=O)NCc3ccc(F)cc3)C(=O)N12 (stereo not drawn) | -6.32% |
| O=c1nc2s/c(=C\c3ccco3)c(=O)n2nc1Cc1ccccc1 | 5.64% |
| Clc1ccc(Cc2nn3c(-c4ccncc4)nnc3s2)cc1 | 53.8% (active) |
| CCS(=O)(=O)N1CCCC(C(=O)NCc2ccc(C)cc2)C1 (stereo not drawn) | -25.4% |
| Cc1cccc(N=C2NC(=O)CS2)c1C | -0.31% |
| CCc1nnc(NC(=O)CSc2nnc(-c3ccncc3)n2Cc2ccccc2)s1 | -7.97% |
| COC(=O)Nc1ccc(S(=O)(=O)N(C)CC(F)(F)C(F)F)cc1 | -4.49% |
| CCC1=[N+]([O-])C(C)(/C(C)=N\O)N(O)C1(C)C (stereo not drawn) | 50.7% (active) |
| CC12C(=O)N(n3cnnc3)C(=O)C1C1C=CC2C1 (stereo not drawn) | 1.01% |
| COc1ccc(CCNC(=O)c2cc3sccc3n2C)cc1OC | -5.6% |
| O=C1NC(c2ccncc2)Nc2sc3c(c21)CCCC3 (stereo not drawn) | 12.9% |
| CCOC(=O)c1ccn(-c2nc(-c3ccco3)cc(C(F)(F)F)n2)n1 | -4.86% |
| COc1ccc(S(=O)(=O)NC2(C(F)(F)F)N=C3SCCN3C2=O)cc1 (stereo not drawn) | -21.6% |
| CCOc1ccc(Nc2oc(Cc3ccccc3)nc2C#N)cc1 | -28.4% |
| c1ccc(Nc2nc(-c3ccncc3)cs2)nc1 | -13.7% |
| COCCCNC(=O)Cn1cc(C(=O)C2CC2)c2ccccc21 | -5.05% |
| Clc1ccc(Cc2nnc(-c3cccs3)o2)cc1 | -42.9% |
| CCCc1[nH]nc2c1C(c1ccc(OC)c(Cn3nc(C)c(Br)c3C)c1)C(C#N)=C(N)O2 (stereo not drawn) | 7.36% |

| Compound | inhibition |
| --- | --- |
| COC(=O)c1ccc(OC(=O)c2nn(C)cc2Cl)c(OC)c1 | -6.66% |
| c1ccc2cc(OCCN3CCCC3)ccc2c1 | -14.7% |
| COc1ccc(Cc2nnc(NC(=O)Cc3cccs3)s2)cc1 | 70.2% (active) |
| C#CCN1C(=O)C(O)(CC(=O)c2cc(OC)ccc2OC)c2ccccc21 (stereo not drawn) | -25.6% |
| COc1ccc(OC)c2sc(NC(=O)C3COc4ccccc4O3)nc12 (stereo not drawn) | 1.92% |
| O=C(Nc1ccc(-c2nnc(-c3ccccc3)o2)cc1)C1CCCO1 (stereo not drawn) | 4.33% |
| c1ccc(CSc2nnc(-c3ccco3)n2Cc2ccccc2)cc1 | -24.3% |
| O=C(CCSCCc1ccccn1)Nc1nccs1 | -23.9% |
| Cc1cc(C)nc(NC2=NCC(=O)N2c2ccc(Cl)cc2)n1 | 4.35% |
| CCc1nnc(NC(=O)CSc2nnc(Cc3ccccc3)n2-c2ccc(OC)cc2)s1 | 10.7% |
| CC(=O)N1CCN(CCN=CC2=C(O)CC(C)(C)CC2=O)CC1 | -3.55% |
| CC1(C)CC(=O)C2=C(C1)NCN(CCCN1CCOCC1)C2 | -6.75% |
| CCN(Cc1ccccc1)C(=O)CSc1nc(C)cc2c1C(=O)OC2 | -15.7% |
| Clc1ccccc1CSc1nnc(-c2ccco2)c(-c2ccco2)n1 | 55.3% (active) |
| c1ccc(Cc2nn3c(Cn4cnc5ccccc54)nnc3s2)cc1 | 82.6% (active) |
| Cc1ccc(S(=O)(=O)C2(S(=O)(=O)c3ccc(C)cc3)CCCC2)cc1 | -7.65% |
| CCC(=O)N(Cc1cc2cc(OC)ccc2[nH]c1=O)c1ccccc1C | -2.05% |
| Cc1nc(NC(=O)CCC(=O)O)sc1C(=O)N(C)C | 0.73% |
| COC(=O)c1sc(=S)n(-c2ccccc2)c1N | 88.6% (active) |
| CC1CCc2c(sc(NC(=O)c3ccc(Cn4cc(Br)cn4)o3)c2C(N)=O)C1 (stereo not drawn) | 88.6% (active) |
| CCOC(=O)C1CCN(Cc2coc3ccc(Cl)cc3c2=O)CC1 | 2.73% |
| COc1ccc(N2CCN(CCNC(=O)c3nnc(Cc4c(F)cccc4Cl)o3)CC2)cc1 | 4.44% |
